In article PMC4336329 (PLoS ONE, 2015):
In all, about 310,000 compounds went through this assay and about 14,000 (4.5%) showed an effect of 50% or more. The effect is printed as a negative number. What follows is part of a selection rich in strong results, with near analogues and random picks from the rest.

What follows are compounds tested against human ether-à-go-go-related gene (hERG) potassium channel (human, UniProt Q12809) (assay: primary screen, population patch clamp on CHO cells stably expressing hERG; higher = less effect of the substance).
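Also: peak tail current of the secondary pulse compared with the same well before compound.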

human ether-à-go-go-related gene (hERG) potassium channel, sequence (Q12809 whole entry, looked up): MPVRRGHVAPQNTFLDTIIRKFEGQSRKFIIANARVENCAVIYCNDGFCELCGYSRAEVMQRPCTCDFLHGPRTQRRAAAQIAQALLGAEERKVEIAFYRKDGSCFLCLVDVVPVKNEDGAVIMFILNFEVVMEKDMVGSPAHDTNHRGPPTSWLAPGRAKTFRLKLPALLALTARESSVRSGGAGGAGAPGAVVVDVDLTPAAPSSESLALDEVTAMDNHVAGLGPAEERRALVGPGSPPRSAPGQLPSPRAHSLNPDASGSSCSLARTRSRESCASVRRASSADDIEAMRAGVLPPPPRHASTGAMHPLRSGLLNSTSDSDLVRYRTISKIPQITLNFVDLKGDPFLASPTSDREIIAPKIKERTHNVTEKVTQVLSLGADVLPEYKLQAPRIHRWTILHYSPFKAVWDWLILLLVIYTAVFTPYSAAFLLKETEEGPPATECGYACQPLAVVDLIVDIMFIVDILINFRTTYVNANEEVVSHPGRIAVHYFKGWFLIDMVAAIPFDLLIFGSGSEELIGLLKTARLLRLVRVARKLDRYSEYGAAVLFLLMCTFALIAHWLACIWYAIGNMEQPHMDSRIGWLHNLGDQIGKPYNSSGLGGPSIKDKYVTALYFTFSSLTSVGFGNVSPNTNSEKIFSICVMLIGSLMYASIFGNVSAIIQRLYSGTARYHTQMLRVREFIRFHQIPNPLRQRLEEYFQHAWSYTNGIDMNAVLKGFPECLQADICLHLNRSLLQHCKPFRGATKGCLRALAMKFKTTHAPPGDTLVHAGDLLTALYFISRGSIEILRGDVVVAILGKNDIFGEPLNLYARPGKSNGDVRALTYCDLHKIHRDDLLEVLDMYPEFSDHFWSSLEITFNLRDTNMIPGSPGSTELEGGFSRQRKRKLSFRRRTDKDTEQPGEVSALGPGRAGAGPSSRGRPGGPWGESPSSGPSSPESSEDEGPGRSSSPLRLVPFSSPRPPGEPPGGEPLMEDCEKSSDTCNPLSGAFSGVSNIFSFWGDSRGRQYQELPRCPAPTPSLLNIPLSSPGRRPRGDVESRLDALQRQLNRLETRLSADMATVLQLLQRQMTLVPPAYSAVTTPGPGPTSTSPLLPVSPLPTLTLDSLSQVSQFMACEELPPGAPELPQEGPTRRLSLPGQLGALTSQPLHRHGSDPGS

Structure (SMILES) | hERG current change (%, negative = inhibition) at 10uM
CCCCn1c(N)c(N(CCOC)C(=O)CSCC(=O)Nc2cccc(C)c2)c(=O)[nH]c1=O | 11.5%
O=C(CN1CCN(C(=O)c2cccc(F)c2)CC1)Nc1ccccc1F | -70.1%
COCCn1nnnc1C(c1ccccc1)N1CCN(C(=O)c2ccco2)CC1.Cl (stereo not shown) | 16.7%
COc1cccc(C(=O)NC2CCN(CC(=O)NCc3ccccc3OC)CC2)c1 | -10.7%
CCOc1ccc(-c2c(C)n(-c3ccc(OCC)cc3)c3[n+]2CCCCC3)cc1.[O-][Cl+3]([O-])([O-])[O-] | -77.7%
COc1cccc(OC)c1OCCOCCN1CCN(C)CC1 | 20.8%
CC(C)CN1CCN(Cc2cccc3c2OCO3)CC1CCO (stereo not shown) | -1.45%
CCC(=O)c1ccc(OCC(O)CN2CC(C)OC(C)C2)cc1.O=C(O)C(=O)O (stereo not shown) | 14%
N#C/C(=N\Nc1ccc(Br)cc1)C(=N)N1CCOCC1 | -68.9%
COC(=O)CSc1nnc(CNS(=O)(=O)c2ccc(C)cc2)n1C | 1.97%
N#Cc1ccsc1NC(=O)CN1CCN(c2ccccc2)CC1 | 1.63%
COc1ccc(NC(=O)CS(=O)(=O)c2cn(CC(=O)N(C(C)C)C(C)C)c3ccccc23)c(OC)c1 | -19.3%
CN(C)C(=O)[C@@H]1C[C@H]1[C@@H](NC(=O)OCc1ccccc1)c1ccccc1 | -64.2%
Nc1nc2ncc(C(=O)c3cc(F)ccc3O)cc2s1 | -0.22%
CCN1CCN(Cc2cc(Br)ccc2O)CC1 | -22.7%
CCOC(=O)c1c(NC(=O)c2cccc(N3C(=O)CCC3=O)c2)sc2c1CCN(CC)C2.Cl | -31.5%
COCCN(CC1CCCN(C2Cc3ccccc3C2)C1)C(=O)CCSC (stereo not shown) | -45.8%
CC(=O)c1cccc(NC(=O)/C(=C/c2ccco2)NC(=O)c2ccco2)c1 | -18.6%
Cc1ccc(C)c(OCCCN2CCc3ccccc3C2)c1.Cl | -49.4%
O=C(CNC1CCCCC1)Nc1ccc(S(=O)(=O)N2CCCCC2)cc1 | 2.13%
Cc1c(Cl)cccc1NC(=O)C1COc2ccccc2O1 (stereo not shown) | 8.79%
Cc1cc(Nc2ccc3c(c2)OCCO3)n2ncnc2n1 | -42.7%
COCCn1c(SCC(=O)NC2CCCC2)nc2cccnc21 | 17.1%

Structure (SMILES) | hERG current change (%, negative = inhibition) at 10uM
CCCCn1c(-c2csc(CCC)c2)n[nH]c1=S | 14.8%
CC(NC(=O)Cn1ccsc1=N)C12CC3CC(CC(C3)C1)C2.Cl (stereo not shown) | -34.4%
CC(C(=O)NC1CCCCC1)N1CCN(S(=O)(=O)c2cccs2)CC1 (stereo not shown) | -9.2%
COc1ccccc1-n1cnnc1SC(C)C(=O)Nc1cccc([N+](=O)[O-])c1 (stereo not shown) | -8.19%
COc1ccc(C2CC(c3ccc(OC)cc3)n3nc(NC(=O)c4ccco4)nc3N2)cc1 (stereo not shown) | -19.2%
OCC1CCCN1C(=S)Nc1ccccc1 (stereo not shown) | 3.84%
CC(C)CN(C(=O)COC(=O)C1CC1)c1c(N)n(Cc2ccccc2)c(=O)[nH]c1=O | 13%
NC(=O)CC(NC(=O)Cc1cccc2ccccc12)c1ccc(NCCN2CCCCC2)c([N+](=O)[O-])c1 (stereo not shown) | 7.38%
CCc1ccc(N(C(=O)c2csnn2)C(C(=O)NC(C)(C)CC)c2ccccn2)cc1 (stereo not shown) | -54.3%
CC1(C)NC(C)(C)c2nonc2/C1=N\O | -1.78%
CCn1c(SCC(=O)c2c[nH]c3ccccc23)nc2cc(S(=O)(=O)N3CCOCC3)ccc21 | 9.49%
CCOC(=O)CC(C#N)c1cn(C)c2ccccc12 (stereo not shown) | -17.8%
O=C(NCCCN1CCOCC1)c1onc(CSc2ccccc2)c1C(=O)NCCCN1CCOCC1 | 4.97%
CCC(C)c1ccccc1N1CC(C(=O)N2CCN(C(=O)c3ccco3)CC2)CC1=O (stereo not shown) | -12.6%
Cc1c(-c2ccccc2)oc2c(C(=O)N3CCN(c4ccc([N+](=O)[O-])cc4)CC3)cccc2c1=O | -75.4%
CC(OC(=O)c1ccccc1C(=O)N(C)c1ccccc1)C(=O)Nc1ccc(C(N)=O)cc1 (stereo not shown) | -4.36%
O=C(COC(=O)CCCN1C(=O)c2cccc3cccc(c23)C1=O)Nc1ccc(Cl)cc1 | 3.07%
Cc1c(C)n(C)c2ccc(C(=O)N3CCN(c4ccccc4)CC3)cc12 | -5.05%
COc1ccc(F)c(CN2CCN(CCc3ccccc3)C(CCO)C2)c1 (stereo not shown) | -55.9%
COc1ccc(S(=O)(=O)N2CCC(NC(=O)c3cccnc3)CC2)cc1 | -64.7%
Cc1sc2nc(C3CCCCC3)nc(SCC(=O)N3CC(=O)Nc4ccccc43)c2c1C | 52.8%
COc1ccc(-n2cnnc2SCC(=O)Nc2cc(S(=O)(=O)N3CCCCC3)ccc2C)cc1 | -84%
CC(=O)c1ccc(OCC(O)CN2CCc3ccccc3C2)cc1.Cl (stereo not shown) | -41.9%

Structure (SMILES) | hERG current change (%, negative = inhibition) at 10uM
CCN(CC(=O)NCc1cccs1)S(=O)(=O)c1ccc([N+](=O)[O-])cc1 | -68.2%
CCCCn1nnc(NC(=S)NC(=O)c2cccs2)n1 | 9.16%
CC1CCc2nc(NC(=O)CN3CCOCC3)sc2C1 (stereo not shown) | -4.5%
CC(C)(C)c1ccc(C(=O)N/C(=C\c2cccs2)C(=O)N2CCOCC2)cc1 | -7.22%
Cc1ccc(NC(=O)C(=O)NNC(=O)c2ccccc2C)cc1Cl | -5.32%
N=c1c(C(=O)NC2CCCCC2)cc2c(=O)n3ccccc3nc2n1Cc1ccco1 | -77%
COc1ccccc1NC(=O)CCC(=O)O | 23.4%
CCOc1ccc2nc(Cl)c(C3CC(c4ccco4)=NN3S(C)(=O)=O)cc2c1 (stereo not shown) | -41.1%
CC1(C)Cc2c(cnn2-c2cccc(F)c2)C(NC(=O)CSc2ccncc2)C1 (stereo not shown) | -56.5%
CCn1nc(C)c(NC(=O)c2ccc(Cl)cc2)c1C | 5.72%
COc1ccccc1OCC(=O)NCCc1nc2ccccc2[nH]1 | 2.13%
Cc1ccc(C(=O)N2CCN(c3ccccn3)CC2)cc1[N+](=O)[O-] | 9.02%
COP(=O)(CC(=O)O)c1ccccc1 (stereo not shown) | -5.99%
CCOc1ccc(C(=O)NCCCN(CC)CC)cc1 | -51.8%
O=C1CS/C(=N/N=C/c2ccccc2)N1c1ccc(O)cc1 | 17.6%
CCN1CCN(Cc2cccc(Oc3ccccc3)c2)CC1 | -35.9%
CN1CCC(OC(=O)c2cccc(Cl)c2)CC1.Cl | -8.64%
Nc1nc(-c2ccco2)cs1 | 9.88%
CN1C(=O)C(CC(=O)Nc2ccccc2F)N(NC(=O)c2ccc(Br)cc2)C1=S (stereo not shown) | 6.5%
Cc1cc(NC(=O)CN2CCN(S(=O)(=O)c3ccc4ccccc4c3)CC2)no1 | -14.7%
O=C(CN1CCC(NC(=O)Cc2ccccc2)CC1)Nc1ccccc1Br | -29.2%
CCN(CC)c1ccc(S(=O)(=O)N2CCOCC2)cc1NC(=O)CN1CCN(Cc2ccccc2)CC1.Cl | -45.7%
O=C(CN1CCN(CC(=O)Nc2ccccc2Cl)CC1)Nc1ccc(F)c(F)c1 | -78.2%

Structure (SMILES) | hERG current change (%, negative = inhibition) at 10uM
O=C(NCCS(=O)(=O)N1CCN(c2cccc(Cl)c2)CC1)c1cc(=O)c2ccccc2o1 | 5.36%
CS(=O)(=O)N(CC(=O)NCc1ccncc1)C1CCCCC1 | 1.91%
Cc1ccc2nc(COc3ccc(N(C)S(=O)(=O)c4ccccc4)cc3)cc(=O)n2c1 | -56%
Cc1cccc(N2CN=c3s/c(=C\c4ccccn4)c(=O)n3C2)c1 | -1.21%
Cc1ccc2c(c1)c1c(n2C)C(C(N)=O)CCC1 (stereo not shown) | -19.5%
c1ccc(-n2nnc3ccccc32)nc1 | 3.7%
OCC1(Cc2ccccc2C(F)(F)F)CCN(Cc2ccncc2)CC1 | -13.8%
Cc1ccc(C(c2nnnn2Cc2ccccc2)N2CC=C(c3ccc(F)cc3)CC2)cc1 (stereo not shown) | 11.5%
CCOC(=O)c1nn(-c2ccc(C)cc2)c(=O)cc1OCC(=O)N1CCN(c2ccccc2)CC1 | -51.9%
CCOC(=O)C1=C(COC(=O)c2ccc(C)s2)NC(=O)NC1C (stereo not shown) | -5.32%
CC(NC(=O)/C(=C\c1cccc([N+](=O)[O-])c1)NC(=O)c1ccco1)C(=O)O (stereo not shown) | 39.2%
CCOC(=O)C1CCN(C/C=C/c2ccccc2)CC1 | -28.2%
O=C(N/N=C/c1cccnc1)c1cccc(F)c1 | 2.67%
O=C(N[C@@H]1CCC(=O)N(CC[C@H](Sc2ccccc2)c2ccccc2)CC1)OCc1ccccc1 | -24%
COc1ccc(C(=O)O)cc1S(=O)(=O)NCc1cccnc1 | 19.4%
CN(CC(=O)Nc1ccc(Cl)c(C(F)(F)F)c1)C(=O)Cc1n[nH]c(=O)c2ccccc12 | -16.2%
C#CCOc1ccccc1CNC1CCN(Cc2ccccc2)CC1.O=C(O)C(=O)O | -29.3%
Cc1ccc(C(=O)N2CCN(c3ccc(NC(=O)c4ccc(Br)o4)cc3)CC2)cc1 | -68.8%
O=[N+]([O-])c1ccccc1/C=C/C=N/Nc1nc(N2CCCCC2)nc(N2CCCCC2)n1 | -12.2%
O=C(CCC(=O)N1CCOc2ccc(Cl)cc21)N1CCN(c2ccccn2)CC1 | -57.5%
CCOC(=O)Nc1cccc(Nc2ccccc2)c1 | -74.8%
O=C(O)/C=C\C(=O)O.c1ccc2c(c1)CC1CNCc3cccc(c31)S2 (stereo not shown) | -49.5%
